Experimental findings from PubChem BioAssay (NCI) are described below.

About 83,000 compounds went through this panel and 20% of them were active in at least one assay; those are over-represented in the sample as a whole.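 Negative percent growth values reflect cell death: -40 means 40% of the cells present at the start died, and -100 means all died.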 Values without a mark were called inactive. The source made the active and inactive calls. The calls were made as follows: active = growth percent below 10; inactive = the rest.

Among the test systems are NCI-H23 lung; NCI-H226 lung; NCI-H322M lung; HOP-62 NSCLC; NCI-H460 lung; HOP-92 NSCLC; NCI-H522 lung; A549/ATCC NSCLC; 786-0 renal; COLO 205 colon; DU-145 prostate; K-562 leukemia; MALME-3M melanoma; MDA-MB-231 breast; RXF 393 renal; SF-268 CNS; SF-295 CNS; SF-539 CNS; UACC-257 melanoma; M14 melanoma.
Holding throughout (test): NCI-60 one-dose screen, 48 h (100 = growth as untreated, 0 = no growth, -100 = all killed)
Details in all cases: 10 µM unless noted

On to `C=CCn1c(SCC(=O)Nc2ccc(/C(C)=N\O)cc2)nnc1-c1cc(-c2ccc(OC)cc2)nc2ccccc12`, for which the growth with NCI-H23 lung is 33.7%; in the assay on NCI-H226 lung it was 41.2%; in the assay on NCI-H322M lung it was 31.9%; with HOP-62 NSCLC, 38.5%; in the assay with NCI-H460 lung, 27.8%; with HOP-92 NSCLC it was 45.9%. Also, the growth was 18.7% with NCI-H522 lung; 20.1% in the assay on A549/ATCC NSCLC; 32.8% in the assay with 786-0 renal; 19.2% with COLO 205 colon; 60.6% in the assay with DU-145 prostate; 19.1% in the assay with K-562 leukemia. The growth in the assay on MALME-3M melanoma is 66.4%; with MDA-MB-231 breast it was 33.7%; with RXF 393 renal it was 42.2%; in the assay with SF-268 CNS, 51.5%; in the assay with SF-295 CNS it was 19.8%; in the assay on SF-539 CNS, 20.2%. Also, the values for the growth with UACC-257 melanoma and in the assay with M14 melanoma were 44.1% and 36.3%, respectively.
With `COc1ccccc1N1CCN(CC(O)COc2c(Br)c(Br)c(Br)c3c2OC(C)(C)C3)CC1` (stereo not given), the growth is 48.8% with NCI-H23 lung; 45% in the assay with NCI-H226 lung; 59.9% in the assay with NCI-H322M lung; 66.1% with HOP-62 NSCLC; 15.1% in the assay with NCI-H460 lung; -28.9% (active) with HOP-92 NSCLC. Further, the growth was 55.1% in the assay with NCI-H522 lung; 45.5% with A549/ATCC NSCLC; 6.05% (active) in the assay on 786-0 renal; 58.6% in the assay with COLO 205 colon; 97.2% in the assay with DU-145 prostate; 11% in the assay with K-562 leukemia. The growth in the assay on MALME-3M melanoma is 67.2%; in the assay with MDA-MB-231 breast, 44.9%; in the assay with RXF 393 renal, 40.2%; in the assay on SF-268 CNS, 131%; with SF-295 CNS, 29.8%; in the assay on SF-539 CNS, 94.1%. Besides, the growth in the assay on UACC-257 melanoma was 96.9%; with M14 melanoma, 29.9%.
As to `O=C(Nc1ccc(-n2cc(-c3ccncc3)c(-c3ccc(O)c(Cl)c3)n2)cc1)Nc1cccc(Cl)c1Cl`, the growth in the assay on NCI-H23 lung is 66%; in the assay with NCI-H226 lung, 73.7%; with NCI-H322M lung, 79.7%; in the assay with HOP-62 NSCLC, 87.6%; in the assay on NCI-H460 lung it was 43%; with HOP-92 NSCLC, 16.5%. Also, the growth in the assay with NCI-H522 lung was 66.1%; with A549/ATCC NSCLC it was 38.9%; in the assay with 786-0 renal, 58.3%; in the assay with COLO 205 colon it was 39.1%; in the assay on DU-145 prostate it was 66.4%; with K-562 leukemia it was 39.6%. For the same compound, the growth with MALME-3M melanoma is 67.4%; in the assay on MDA-MB-231 breast it was 27%; with RXF 393 renal, -8.38% (active); with SF-268 CNS, 82%; in the assay on SF-295 CNS, 37.6%; in the assay on SF-539 CNS, 18.5%. Moreover, the growth is 90.7% in the assay on UACC-257 melanoma and 46.9% in the assay on M14 melanoma.
For `COc1cc([C@@H]2c3cc4c(cc3C(OC3O[C@@H]5COC(C)O[C@H]5[C@H](O)[C@H]3O)C3COC(=O)[C@@H]32)OCO4)cc(OC)c1O` (stereo not given in full), the growth in the assay with NCI-H23 lung was 14.3%; in the assay with NCI-H226 lung, 33.1%; with NCI-H322M lung, 115%; in the assay with HOP-62 NSCLC it was -9.99% (active); with NCI-H460 lung, 7.32% (active); in the assay on HOP-92 NSCLC it was 63.5%. In addition, the growth with NCI-H522 lung was 24.3%; in the assay on A549/ATCC NSCLC, 29.7%; with 786-0 renal, -13.1% (active); in the assay on COLO 205 colon, 60.6%; in the assay with DU-145 prostate, 15.9%; in the assay with K-562 leukemia, 30.5%. For the same compound, the growth in the assay with MALME-3M melanoma is 40.2%; in the assay on MDA-MB-231 breast, 78.3%; in the assay with RXF 393 renal, 28.9%; in the assay on SF-268 CNS, 23.9%; in the assay with SF-295 CNS, -10.4% (active); in the assay on SF-539 CNS it was -5.44% (active). Further, the figures for the growth with UACC-257 melanoma and in the assay with M14 melanoma were 51.2% and 4.19% (active), respectively.
Turning to `CCOC(=O)C1CN(Cc2ccccc2)C(=O)C1=O` (stereo not given), the growth is 105% with NCI-H23 lung; 93.3% in the assay on NCI-H226 lung; 94.9% in the assay with NCI-H322M lung; 98.8% in the assay on HOP-62 NSCLC; 106% in the assay with NCI-H460 lung; 84.3% in the assay on HOP-92 NSCLC. In addition, the growth in the assay on NCI-H522 lung was 98.6%; with A549/ATCC NSCLC, 112%; with 786-0 renal it was 105%; in the assay with COLO 205 colon it was 93.6%; in the assay on DU-145 prostate, 110%; in the assay with K-562 leukemia, 104%. In addition, the growth was 92.8% with MALME-3M melanoma; 115% in the assay on MDA-MB-231 breast; 112% in the assay with RXF 393 renal; 101% in the assay with SF-268 CNS; 105% in the assay with SF-295 CNS; 93.6% in the assay on SF-539 CNS. For the same compound, the growth in the assay with UACC-257 melanoma is 104%; in the assay with M14 melanoma it was 94.6%.
For the compound `CCOc1ccc(NC2=C(Cl)C(=O)c3ccccc3C2=O)cc1`, the growth in the assay with NCI-H23 lung is 39.6%; in the assay on NCI-H226 lung, 101%; in the assay on NCI-H322M lung, 105%; in the assay with HOP-62 NSCLC it was 95.1%; with NCI-H460 lung it was 97.9%; in the assay with HOP-92 NSCLC, 78.6%. In addition, the growth is 62.7% with NCI-H522 lung; 97% with A549/ATCC NSCLC; 94.7% with 786-0 renal; 108% in the assay on COLO 205 colon; 102% in the assay on DU-145 prostate; -2.3% (active) in the assay on K-562 leukemia. In addition, the growth was 108% in the assay on MALME-3M melanoma; 80.2% in the assay with MDA-MB-231 breast; 105% with RXF 393 renal; 94.2% with SF-268 CNS; 94.3% with SF-295 CNS; 90.9% in the assay with SF-539 CNS. Besides, the growth in the assay on UACC-257 melanoma was 97.6%; in the assay with M14 melanoma it was 68%.
For `O=c1c2ccccc2[nH]n1Cc1ccc2c(c1)OCO2`, the growth with NCI-H23 lung is 106%; in the assay with NCI-H226 lung, 92.6%; with NCI-H322M lung, 97.6%; in the assay with HOP-62 NSCLC it was 97.1%; in the assay on NCI-H460 lung it was 0.543% (active); in the assay with HOP-92 NSCLC, 90.2%. The growth in the assay on NCI-H522 lung was 99.4%; in the assay with A549/ATCC NSCLC it was 99.6%; in the assay with 786-0 renal it was 93.3%; in the assay on COLO 205 colon, 116%; in the assay with DU-145 prostate it was 112%; with K-562 leukemia, 95.9%. Moreover, the growth in the assay on MALME-3M melanoma is 100%; with MDA-MB-231 breast, 114%; with RXF 393 renal it was 103%; in the assay with SF-268 CNS, 101%; in the assay with SF-295 CNS, 104%; in the assay on SF-539 CNS it was 98.1%. The growth in the assay with UACC-257 melanoma is 97%; with M14 melanoma it was 104%.
